# Where “and” joins values, the source holds several entries; their conditions need not be identical. Equal values may be shown once. Records with an inconclusive call do not appear. Entries that show only a call come without a potency. Some compounds were tested as several samples or in several runs, with calls that do not always agree. A number with no mark means an inactive call. Calls of active or inactive are those of the source. Unless noted, calls follow the shape of the dose curve; as a rule, active = well fitted curve in the direction sought with a large enough effect; inconclusive = small, poorly fitted or top-dose-only effect, or another doubt; inactive = no such curve, though single readings can be large; an effect the other way counts as inactive or inconclusive.
# Experiments:
# [1] = molecular target: Cellular tumor antigen p53 (Homo sapiens) (UniProt P04637); experiment: Primary qHTS for small molecule compounds that upregulate eGFP-tagged delta133p53alpha (in N-terminal) cells. (AID 2060322); conditions: NCI-H358 eGFP-delta133p53alpha fluorescence, 24 h; activation: stronger effect = higher value; also: nearly all actives have a fitted effect of over 75% in size; also: potency is read from the fitted curve at half-maximal effect;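 as to activation: cells pre-induced with doxycycline then dosed without doxycycline; series mostly up to about 56 µM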
# Chain of Cellular tumor antigen p53 (Homo sapiens) (P04637 whole entry, looked up): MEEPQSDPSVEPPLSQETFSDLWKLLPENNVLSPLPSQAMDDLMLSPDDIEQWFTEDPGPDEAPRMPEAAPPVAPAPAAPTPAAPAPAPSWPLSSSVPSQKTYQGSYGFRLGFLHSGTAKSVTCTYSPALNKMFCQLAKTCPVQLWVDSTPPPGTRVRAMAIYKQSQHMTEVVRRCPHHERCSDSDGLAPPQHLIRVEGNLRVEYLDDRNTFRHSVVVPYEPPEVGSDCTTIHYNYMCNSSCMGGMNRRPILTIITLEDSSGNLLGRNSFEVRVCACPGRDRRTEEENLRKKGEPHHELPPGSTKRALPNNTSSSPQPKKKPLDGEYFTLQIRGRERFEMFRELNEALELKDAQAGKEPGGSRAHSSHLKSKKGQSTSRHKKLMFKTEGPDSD
# Summary of the method: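 NCI-H358 cells pre-induced 24 h with 10 ng/ml doxycycline for eGFP-delta133p53alpha, plated dox-free and exposed 24 h at 37C to titrated compounds. Fixed, Hoechst-stained; gated GFP peak intensity by laser scanning cytometry, normalized to DMSO (0%) and 57.5 uM 5-azacytidine (100%).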
# [2] = molecular target: Cellular tumor antigen p53 (Homo sapiens) (UniProt P04637); experiment: Primary qHTS for small molecule compounds that upregulate eGFP-tagged delta133p53alpha (in C-terminal) cells. (AID 2060324); also: potency is read from the fitted curve at half-maximal effect
# Summary of the method: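 Read-out: gated-cell GFP peak intensity (laser scanning cytometer), plate-normalized with DMSO as 0% activity, after 24 h compound exposure at 37C. Cells were C-terminal eGFP-tagged delta133p53alpha NCI-H358, doxycycline-induced (100 ng/ml, 24 h) before plating.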
# [3] = molecular target: Aldehyde dehydrogenase, mitochondrial (Homo sapiens) (UniProt P05091); experiment: qHTS for Inhibitors of the Aldehyde Dehydrogenase Family (ALDH2) Validation screens (AID 2061302; active = well fitted inhibition curve with a large enough effect; title and protocol of this record describe different tests)
# [4] = molecular target: Aldehyde dehydrogenase, mitochondrial (Homo sapiens) (UniProt P05091); experiment: qHTS for Inhibitors of the Aldehyde Dehydrogenase Family (ALDH2) Primary screen (AID 2061308); also: nearly all actives have a fitted effect of over 55% in size
# [5] = molecular target: Retinaldehyde dehydrogenase 3 (Homo sapiens) (UniProt P47895); experiment: qHTS for Inhibitors of the Aldehyde Dehydrogenase Family (ALDH1A3) Validation screen (AID 2061312); also: nearly all actives have a fitted effect of over 45% in size
# [6] = molecular target: Retinaldehyde dehydrogenase 3 (Homo sapiens) (UniProt P47895); experiment: qHTS for Inhibitors of the Aldehyde Dehydrogenase Family (ALDH1A3) Primary screen (AID 2061315)
# [7] = BET inhibitor-based combinations targeting novel dependencies in MECOM-rearranged (r) AML: SET-2 cell line (AID 2202231); conditions: SET-2 AML cells viability, CellTiter-Glo luminescence, 48 h; viability: stronger effect = lower value, series mostly up to about 46 µM; also: nearly all actives have a fitted effect of over 35% in size
# Summary of the method: (§1)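 Readout: CellTiter-Glo luminescence. Exposure: 48 h, 11 concentrations, 500 cells/well. Metric: AUC and within-line Z-AUC after DMSO/empty-well normalization.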
# [8] = BET inhibitor-based combinations targeting novel dependencies in MECOM-rearranged (r) AML: OCI-AML3 cell line (AID 2202232); conditions: Potency: OCI-AML3 viability; also: potency is read from the fitted curve at half-maximal effect; nearly all actives have a fitted effect of over 35% in size
# Summary of the method: as §1
# [9] = BET inhibitor-based combinations targeting novel dependencies in MECOM-rearranged (r) AML: HNT-34 cell line (AID 2202234); also: nearly all actives have a fitted effect of over 35% in size
# Summary of the method: (§2)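 Seeding density was 500 cells/well, and drug exposure lasted 48 hr under standard culture conditions. Read-out used CellTiter-Glo reagent with a 15 min room-temperature incubation before luminescence measurement; AUC and Z-AUC summarize the normalized responses.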
# [10] = BET inhibitor-based combinations targeting novel dependencies in MECOM-rearranged (r) AML: UCSD-AML1 cell line (AID 2202235); also: series mostly up to about 46 µM; nearly all actives have a fitted effect of over 40% in size
# Summary of the method: as §2
# [11] = BET inhibitor-based combinations targeting novel dependencies in MECOM-rearranged (r) AML: AML-191 cell line (AID 2202236; also: nearly all actives have a fitted effect of over 35% in size)
# Summary of the method: as §1
# [12] = BET inhibitor-based combinations targeting novel dependencies in MECOM-rearranged (r) AML: AML-194 cell line (AID 2202237; also: nearly all actives have a fitted effect of over 40% in size)
# Summary of the method: as §1
# [13] = molecular target: Retinaldehyde dehydrogenase 3 (Homo sapiens) (UniProt P47895); experiment: qHTS for Inhibitors of the Aldehyde Dehydrogenase Family (ALDH1A3) Confirmatory screens (AID 2061311); also: potency is read from the fitted curve at half-maximal effect; nearly all actives have a fitted effect of over 60% in size
# [14] = molecular target: Retinal dehydrogenase 2 (Homo sapiens) (UniProt O94788); experiment: qHTS for Inhibitors of the Aldehyde Dehydrogenase Family (ALDH1A2) Confirmation screens (AID 2061314); also: nearly all actives have a fitted effect of over 65% in size
# [15] = BET inhibitor-based combinations targeting novel dependencies in MECOM-rearranged (r) AML: MV-4-11 cell line (AID 2202233); also: nearly all actives have a fitted effect of over 45% in size
# Summary of the method: as §2
structure (smiles),measurement,setting,value
CO[C@H]1CC=C2CCN3CCC4=C(CC(=O)OC4)[C@]23C1,activation,[1],-25.9%
same,Potency,[2],inactive
O=c1[nH]c2ccccc2n1C1CCN(CCCC(c2ccc(F)cc2)c2ccc(F)cc2)CC1,Potency,[1],26.9 µM (active)
same,activation,[1],-35.4%
same,Potency,[3],inactive
same,Potency,[4],inactive
same,Potency,[5],inactive
same,Potency,[6],inactive
COc1ccc2c(c1OC)CN1CCc3cc4c(cc3C1C2)OCO4 (centres undefined),Potency,[1],34.3 µM (active)
same,activation,[1],26.6%
S=C(NC1CCCCC1)N1CCC(c2cnc[nH]2)CC1,Potency,[4],inactive
same,Potency,[6],inactive
CC(O)(CS(=O)(=O)c1ccc(F)cc1)C(=O)Nc1ccc(C#N)c(C(F)(F)F)c1 (centres undefined),Potency,[4],inactive
same,Potency,[6],inactive
same,viability,[7],92.1%
same,Potency,[8],0.0042 µM (active)
same,Potency,[9],inactive
same,Potency,[10],inactive
same,Potency,[11],inactive
same,Potency,[12],inactive
CN1CCc2cc(O)cc3c2[C@H]1Cc1ccc(O)c(O)c1-3,Potency,[13],12.7 µM (active)
same,Potency,[14],inactive
O=C(O)c1nn(Cc2ccc(Cl)cc2Cl)c2ccccc12,activation,[1],21.3% and 19.8% and -21.2%
same,Potency,[2],inactive
same,Potency,[3],inactive
same,Potency,[5],inactive
same,viability,[7],107%
same,Potency,[15],inactive
same,Potency,[9],inactive
same,Potency,[10],inactive
COc1ccc(OC)c(C(O)C(C)N)c1 (centres undefined),activation,[1],15.6%
same,Potency,[2],inactive
same,Potency,[3],inactive
same,Potency,[5],inactive
O=c1[nH]c2ccccc2n1CCCN1CCC(n2c(=O)[nH]c3cc(Cl)ccc32)CC1,activation,[1],22.2% and -21.7%
same,Potency,[2],inactive
same,Potency,[3],inactive
same,Potency,[5],inactive
same,viability,[7],95.9%
same,Potency,[9],inactive
same,Potency,[10],inactive
same,Potency,[11],inactive
same,Potency,[12],inactive
OC1CCCCC1N1CCC(c2ccccc2)CC1 (centres undefined),activation,[1],-21.4%
same,Potency,[2],inactive
same,Potency,[3],inactive
same,Potency,[5],inactive
C[C@]12N[C@H](Cc3ccccc31)c1ccccc12,activation,[1],-0.686%
same,Potency,[2],inactive
same,Potency,[3],inactive
same,Potency,[5],inactive
CC(N)[C@H](O)c1ccc(O)c(O)c1 (some centres undefined),activation,[1],-12.2%
same,Potency,[2],inactive
same,Potency,[3],inactive
same,Potency,[5],inactive
O=C1CCCN1CC#CCN1CCCC1,activation,[1],-14.5%
same,Potency,[2],inactive
same,Potency,[3],inactive
same,Potency,[5],inactive
Cc1[nH]c2ccc(O)cc2c1CCN,activation,[1],-25.5%
same,Potency,[2],inactive
same,Potency,[3],inactive
same,Potency,[5],inactive
CC(=O)OCC1=C(C(=O)O)N2C(=O)[C@@H](NC(=O)CCC[C@@H](N)C(=O)O)[C@H]2SC1,activation,[1],20.4%
same,Potency,[2],inactive
same,Potency,[3],inactive
same,Potency,[5],inactive
NCC(O)c1ccc(O)cc1 (centres undefined),activation,[1],-4.18% and -26.8%
same,Potency,[2],inactive
same,Potency,[3],inactive
same,Potency,[5],inactive
CC(C)Oc1cccnc1N(C)C1CCN(Cc2ccccc2)CC1,activation,[1],-4.1%
same,Potency,[2],inactive
same,Potency,[3],inactive
same,Potency,[5],inactive
c1ccc2c(c1)OCC(C1=NCCN1)O2 (centres undefined),activation,[1],-26.9%
same,Potency,[2],30.1 µM (active)
same,Potency,[3],inactive
same,Potency,[5],inactive
CC(CCc1ccccc1)NC(C)C(O)c1ccc(O)cc1 (centres undefined),activation,[1],-7.34% and 8.98%
same,Potency,[2],inactive
same,Potency,[3],inactive
same,Potency,[5],inactive
C[C@H](N)CN1CCc2ccc(Br)cc21,activation,[1],5.22%
same,Potency,[2],inactive
same,Potency,[3],inactive
same,Potency,[5],inactive
NC(=O)CN1CC(O)CC1=O (centres undefined),activation,[1],-34.2%
same,Potency,[2],inactive
same,Potency,[3],inactive
same,Potency,[5],inactive
NC(=O)c1cc(N2CC2)c([N+](=O)[O-])cc1[N+](=O)[O-],activation,[1],-14.9%
same,Potency,[2],inactive
same,Potency,[3],inactive
same,Potency,[5],inactive
CCCN1CC[C@@H]2c3cc(O)ccc3CC[C@@H]21,activation,[1],-3.44%
same,Potency,[2],inactive
same,Potency,[3],inactive
same,Potency,[5],inactive
CN(C(=O)Cc1ccc(Cl)c(Cl)c1)C(CN1CCCC1)c1cccc(OCC(=O)O)c1 (centres undefined),activation,[1],-43.2%
same,Potency,[2],inactive
same,Potency,[3],inactive
same,Potency,[5],inactive
CCCN(CCC)[C@@H]1CCc2ccc(O)cc2C1,activation,[1],-24.8%
same,Potency,[2],inactive
same,Potency,[3],inactive
same,Potency,[5],inactive
CCCCc1ccc(C(=O)O)nc1,activation,[1],16.6%
same,Potency,[2],inactive
same,Potency,[3],inactive
same,Potency,[5],inactive
Cc1cccc(C)c1NC(=O)CN1CCCC1=O,activation,[1],-17.7% and -15.1% and -5.58%
same,Potency,[2],inactive
same,Potency,[3],inactive
same,Potency,[5],inactive
same,viability,[7],109%
same,Potency,[15],inactive
same,Potency,[9],inactive
same,Potency,[10],inactive
same,Potency,[11],inactive
same,Potency,[12],inactive
COc1ccc(CNC(=O)/C=C/c2ccc3[nH]cc(CCN(C)C)c3c2)cc1,activation,[1],13.3%
same,Potency,[2],inactive
same,Potency,[3],inactive
same,Potency,[5],inactive
COc1ccc2[nH]c3c(c2c1)CCNC3,activation,[1],-23.5%
same,Potency,[2],inactive
same,Potency,[3],inactive
same,Potency,[5],inactive
